In PubChem BioAssay AID602233 (National Center for Advancing Translational Sciences (NCATS), 2012):
In all, about 380,000 compounds went through this assay and about 170 (0.045%) were called active. Calls come from the whole dose curve; as a rule, active = well fitted inhibition curve with a large enough effect; inconclusive = small, poorly fitted or top-dose-only effect; inactive = no such curve, though single readings can be large or run the other way. Many of the other results were omitted from the sample, so actives are more common in it than they were.

Target: Phosphoglycerate kinase, glycosomal (Trypanosoma brucei brucei) (UniProt P07378)
Sequence (P07378 whole entry, looked up): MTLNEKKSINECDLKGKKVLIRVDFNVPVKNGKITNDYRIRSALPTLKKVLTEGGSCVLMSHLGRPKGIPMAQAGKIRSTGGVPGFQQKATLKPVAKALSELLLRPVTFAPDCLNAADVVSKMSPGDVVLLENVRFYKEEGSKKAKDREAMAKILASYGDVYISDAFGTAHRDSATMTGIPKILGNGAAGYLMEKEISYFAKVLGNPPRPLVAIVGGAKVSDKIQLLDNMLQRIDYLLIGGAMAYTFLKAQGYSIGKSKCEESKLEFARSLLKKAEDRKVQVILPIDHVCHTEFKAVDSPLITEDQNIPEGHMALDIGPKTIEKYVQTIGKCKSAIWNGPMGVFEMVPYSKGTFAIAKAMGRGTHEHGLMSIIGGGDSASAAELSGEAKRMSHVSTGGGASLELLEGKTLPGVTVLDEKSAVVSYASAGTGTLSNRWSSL
Assay: qHTS Assay to Find Inhibitors of Phosphoglycerate Kinase; note: nearly all actives have a fitted effect of over 60% in size
Conditions: PGK/GAPDH coupled, Kinase-Glo luminescence, 60 min; series mostly up to 57.5 µM; activity change, negative = inhibition: at the top concentration
From the text: Several species of the Trypanosomatidae family of parasitic protozoans cause a spectrum of diseases throughout the tropical and subtropical world. Sleeping sickness, caused by two subspecies of Trypanosoma brucei, is endemic to areas of sub-Saharan Africa, while Chagas disease, a manifestation of Trypanosoma cruzi infection, is prevalent throughout Central and South America. In addition, many species of Leishmania are responsible for a range of cutaneous and visceral diseases, causing ulcers, destructive lesions and kalaazar, a lethal infection of the viscera. Collectively, these organisms infect 30 million people worldwide (~500 million live in endemic areas), and account for ~130,000 deaths annually. Given their debilitating and prevalent nature, trypanosomatid parasites impose a heavy medical, economic and social burden on entire populations, primarily in the developing world. The problem is further exacerbated by the fact that existing treatments have progressed little in the past 50 years, and current drugs show high toxicity and poor efficacy. […] Blood-stream stages of T. brucei are entirely dependent on glycolysis as a source of ATP, and the tricarboxylic acid cycle and oxidative phosphorylation are both repressed. Glycolysis in axenically cultured T. cruzi, representing the intracellular pathogenic stage, is also essential for these parasites. […] Previous studies have shown that the glycolytic enzyme, phosphoglycerate kinase (PGK), is a viable target for drugs to kill these parasites. […] NIH Molecular Libraries Probe Production Network [MLPCN] NIH Chemical Genomics Center [NCGC] MLPCN Grant: R03 MH093212 PI Name: Malcolm Walkinshaw, University of Edinburgh
3ul of substrate/PGK buffer (columns 1,2,5-48) are dispensed into Greiner white solid bottom 1536-well assay plates; columns 3-4 receive only TEA buffer as 0x PGK controls. Compounds are then transferred via Kalypsys pin tool equipped with 1536-pin array (10nl slotted pins, V&P Scientific, San Diego, CA). Following addition of compound, 1ul of GAPDH (100nM final concentration, all columns) is added to initiate the reaction (this upstream coupling enzyme is necessary for in-well production of PGK substrate, 1,3-bisphosphoglycerate (1,3-BPG), which is unstable and not commercially available). The plates are then incubated at room temperature for 60 minutes. Kinase-Glo Plus reagent is added (2ul) and plates incubated for 10 minutes, before being transferred to a ViewLux high-throughput CCD imager (PerkinElmer) wherein single end-point measurements of luminescence are acquired using a clear filter. All reagents are diluted in an assay buffer consisting of 100mM TEA (pH 7.6), 5mM MgCl2 and 0.01% Tween-20.
% is set by controls: 0 for no effect and ±100 for the full control effect; potency is the fitted concentration of half-maximal effect.

Activity change, negative = inhibition, inactive:
O=C(Cn1c(-c2cccs2)cc2ccccc21)NCCc1ccc(Cl)cc1 -6.23%
COc1cccc(OCCn2c(-c3ccc(Br)cc3)nc3ccccc3c2=O)c1 4.47%
COc1ccc(Cn2ccc3nc(C)c(C(=O)Nc4ccc(C)c(F)c4)cc3c2=O)cc1 -7.62%
Cc1ccccc1OCc1ccc(-c2nc(C#N)c(N3CCCCC3)o2)o1 -5.61%
Cc1cc(C)c(NC(=O)c2cc3sc(Cl)cc3n2C)c(C)c1 5.73%
O=C(Cn1c(=O)n(Cc2ccccc2)c(=O)c2sc3ccccc3c21)Nc1ccccc1F -5.67%
CC(=O)c1ccc(NC(c2ccc(F)cc2)c2nnc(-c3ccccc3)o2)cc1 (stereo not given) -9.83%
CCN(Cc1ccccc1)C(=O)c1cn(-c2cccc(OC)c2)c(=O)c2ccccc12 4.13%
CCN(CC)S(=O)(=O)c1nnc(NC(=O)COc2ccccc2Cl)s1 -3.74%
Cc1c(C(=O)N(C)C)sc2c1c(=O)n(-c1ccc(F)cc1)c(=O)n2CC(=O)N(C)c1ccccc1 8.29%
COc1ccccc1CNC(=O)NCc1noc2ccc(C)cc12 -1.14%
CCOc1ccccc1NC(=O)Cn1c2ncccc2c(=O)n1-c1ccc(C)c(C)c1 -2.74%
O=C(Cn1cc(SCc2cccc(Cl)c2)c2ccccc21)N1CCCCC1 8.44%
COc1ccc(CCNc2ncnc3onc(-c4ccc(Cl)cc4)c23)c(OC)c1 -1.45%
COc1ccc(Cc2nc3ccc(C(=O)NCc4ccc(OC)cc4OC)cc3o2)cc1 8.22%
O=C(CSc1nc2ccccc2nc1Cc1ccccc1)N1CCCCC1 -9.31%
CCOc1ccc(CNC(=O)CCc2c(C)nn(-c3ccc(N4CCCCC4)nn3)c2C)cc1 -4.7%
CC(C)Cn1c(=O)c2ccccc2n2c(CCC(=O)N3CCN(c4cccc(Cl)c4)CC3)nnc12 -8.58%
CCc1ccccc1NC(=O)c1cnn(-c2ccc(F)cc2)c1C1CCNCC1 -3.07%
COc1ccc(OC)c(-c2nc(C(N)=O)c3c(n2)n(-c2ccc4c(c2)OCO4)c(=O)n3C)c1 -7.35%
NC1=NC(c2cc(F)cc(F)c2)n2c(nc3ccccc32)N1 (stereo not given) 1.97%
CC1=C(c2ccc(Cl)cc2)S(=O)(=O)N=C1N1CCN(c2cc(C)ccc2C)CC1 -10.5%
COc1ccc(-c2cn3c(n2)sc2cc(C(=O)Nc4ccc(F)cc4)ccc23)cc1 -9.23%
COc1cc(C(=O)NCC(c2ccc(Cl)cc2)N2CCOCC2)cc(OC)c1OC (stereo not given) 1.64%
CCn1cc2nc(SCc3cccc(F)c3)n(CCc3ccccc3)c(=O)c2n1 -9.15%
CCC(=O)N1CCc2cc(S(=O)(=O)NC(CC(C)C)C(=O)NCCc3cccc(C)c3)ccc21 (stereo not given) 7.21%
O=C1CCCc2cc(S(=O)(=O)N3CCCC(C(=O)NCc4ccccc4)C3)ccc2N1 (stereo not given) 6.57%
Cc1cccc(C(=O)NCCc2nc3ccccc3n2Cc2ccccc2Cl)c1 2.99%
COC(=O)c1c(NC(=O)CCCOc2ccccc2)sc2c1CCC(C)C2 (stereo not given) 9.76%
CCOC(=O)C1CCCN(S(=O)(=O)c2cc(-c3cc(C)no3)ccc2OC)C1 (stereo not given) -9.52%
COc1ccc(NC(=O)c2ccco2)cc1NC(=O)COc1ccc(C)c(C)c1 3.35%
COc1ccc(N2CCN(C(=O)c3c(C)oc4nc(C)nc(N5CCCC5)c34)CC2)cc1 -3.22%
O=C(NCc1ccc2c(c1)CCN2C(=O)c1ccccc1)c1ccccc1 -1.54%
COc1ccc(OC)c2sc(N3CCN(C(=O)C4COc5ccccc5O4)CC3)nc12 (stereo not given) 0.972%
CCOc1cccc(NC(=O)CSc2ncc(-c3ccc(Cl)cc3)[nH]2)c1 3.11%
CCOC(=O)C(Cc1ccccc1)NC(=O)CCc1c(C)nc2c(c(C)nn2-c2ccc(C)c(C)c2)c1C (stereo not given) -8%
Cc1ccc(NC(=O)CSc2nc3ccccc3c3nc(CCn4cncc4C)nn23)cc1F 4.26%
O=C(NCc1cccnc1)C(=O)NCC(c1cccnc1)N1CCN(c2ccccc2)CC1 (stereo not given) -9.1%
COc1ccccc1NC(=O)c1oc2ccccc2c1NC(=O)C(C)C -7.07%
COc1ccc(-n2c(SCC(N)=O)nc3c(oc4ccccc43)c2=O)cc1 5.05%
O=C(NCCCO)C(=O)Nc1c2c(nn1-c1ccccc1)CSC2 13.6%
COc1ccccc1CNC(=O)c1ccc(NC(=O)N2CC(C)Sc3ccccc32)cc1 (stereo not given) 3.38%
Cc1oc(-c2ccccc2F)nc1CN1CCC(C(=O)NCCc2ccc(Cl)cc2)CC1 0.46%
O=C(CSc1n[nH]c(-c2ccccc2)n1)N1CCCCC1 -1.92%
Cc1c(C)n(Cc2ccc(Cl)cc2)c2ccc(C(=O)NCCc3ccc(S(N)(=O)=O)cc3)cc12 -1.01%
CCCCOc1ccc(NC(=O)c2cc3c(n(-c4ccc(Cl)cc4)c2=O)CCCC3=O)cc1 -0.531%
COc1cccc(NC(=O)CN2C(=O)c3ccccc3Sc3ncccc32)c1 -0.909%
Cc1ccc(NC(=O)c2oc3ccccc3c2NC(=O)Cc2cccs2)cc1 -7.26%
CCc1cnc2c(c1SCC(=O)N1CCC(C)CC1)c(=O)n(C)c(=O)n2C -7.57%
Cc1ccc(Nc2ccc3cc(S(=O)(=O)N4CCCCC4)ccc3n2)cc1F -1.23%
CCC1CN(S(=O)(=O)c2cc(-c3cc(C)no3)ccc2C)c2cc(C)ccc2O1 (stereo not given) -0.193%
CCCCCn1c(CCCNC(=O)c2ccccc2OC)nc2ccccc21 2.09%

outcome, inactive:
O=C(COc1ccc(Cl)cc1)Nc1ccc(-c2nc3cc(Cl)ccc3o2)c(O)c1
Cc1cc(C)cc(NC(=O)CSc2oc(-c3ccccc3)nc2S(=O)(=O)c2ccc(Cl)cc2)c1
O=C(OCc1cc(=O)n2nc(C3CC3)sc2n1)c1ccccc1Cl
Cc1ccccc1C(=O)Nc1nnc(S(=O)(=O)N(C)c2ccc(Cl)cc2)s1
Cc1cccc(NC(=O)CSc2ncc(-c3ccccc3)[nH]2)c1C
Cc1c(Cl)cccc1NC(=O)C(=O)NCCc1csc2nc(-c3ccccc3F)nn12

Potency, active:
Nc1ccc2nc3c(=O)[nH]c(=S)[nH]c3nc2c1 2.51 µM
Cc1c(CC(=O)N2CCN(C(=O)C3COc4ccccc4O3)CC2)c(=O)oc2c(O)c(O)ccc12 (stereo not given) 8.91 µM
